# Legend:
# [1] = test system: ACVR1B
# [2] = test system: AURKB
# [3] = test system: T1, YSK1; settings: Compound Concentration (nM):1000
# T1 construct: gene STK25
# [4] = test system: T2, YSK4; settings: Compound Concentration (nM):1000
# T2 construct: gene MAP3K19
# [5] = test system: ZAK; settings: Compound Concentration (nM):1000
# [6] = test system: ZAP70; settings: Compound Concentration (nM):1000
# [7] = test system: T3, p38-alpha; settings: Compound Concentration (nM):1000
# T3 construct: gene MAPK14
# [8] = test system: T4, p38-beta; settings: Compound Concentration (nM):1000
# T4 construct: gene MAPK11
# [9] = test system: T5, p38-delta; settings: Compound Concentration (nM):1000
# T5 construct: gene MAPK13
# [10] = test system: T6, p38-gamma; settings: Compound Concentration (nM):1000
# T6 construct: gene MAPK12
# [11] = test system: ACK1
# [12] = test system: ALK
# [13] = test system: ABL1
# [14] = test system: ATM
# [15] = test system: ATR
# [16] = test system: AURKA
# [17] = test system: AKT1
# [18] = test system: AKT2
# [19] = test system: ACVR1
# [20] = test system: ACVRL1
# 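For Percent Control in this document: KINOMEscan scanMAX binding as percent activity remaining versus control; lower means stronger binding.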
smiles,measurement,setting,value
Cc1cccc(-c2cc(Nc3ccncc3)c3ccccc3n2)n1 [GSK223675],Kinases covered,[1],ACVR1B
CCn1cc(-c2ccnc3[nH]c(-c4cccc(CN(C)C)c4)cc23)c(-c2ccc(NC(=O)N(C)C)cc2)n1 [GSK1070916],Kinases covered,[2],AURKB
COc1cc(/C=N/Nc2ncnc3[nH]ncc23)ccc1O [GW578748X],Percent Control,[3],70%
same,Percent Control,[4],3.2%
same,Percent Control,[5],59%
same,Percent Control,[6],76%
same,Percent Control,[7],100%
same,Percent Control,[8],100%
same,Percent Control,[9],100%
same,Percent Control,[10],69%
CNS(=O)(=O)c1ccc(N(C)C)c(Nc2ncnc3cc(OC)c(OC)cc23)c1 [GSK114],Kinases covered,[11],ACK1
COc1cc(C=NNc2ncnc3c2cnn3-c2ccccc2)ccc1O [GW513184X],Percent Control,[3],97%
same,Percent Control,[4],3.1%
same,Percent Control,[5],48%
same,Percent Control,[6],99%
same,Percent Control,[7],100%
same,Percent Control,[8],88%
same,Percent Control,[9],88%
same,Percent Control,[10],97%
Cl.O=C(Nc1ccc(Oc2ccc3[nH]c(NC(=O)c4ccccc4)nc3c2)cc1)Nc1cc(C(F)(F)F)ccc1F [GW709042A],Percent Control,[3],78%
same,Percent Control,[4],69%
same,Percent Control,[5],6.9%
same,Percent Control,[6],94%
same,Percent Control,[7],98%
same,Percent Control,[8],52%
same,Percent Control,[9],100%
same,Percent Control,[10],82%
CNC(=O)c1c(F)cccc1Nc1nc(Nc2cc3c(cc2OC)CCN3C(=O)CN(C)C)nc2[nH]ccc12 [GSK1838705],Kinases covered,[12],ALK
Nc1ncnc2occ(-c3ccc(NC(=O)Nc4cc(C(F)(F)F)ccc4F)cc3)c12 [GW770249X],Percent Control,[3],70%
same,Percent Control,[4],0.1%
same,Percent Control,[5],46%
same,Percent Control,[6],86%
same,Percent Control,[7],85%
same,Percent Control,[8],57%
same,Percent Control,[9],4.8%
same,Percent Control,[10],18%
COc1cc2ncn(-c3cc(O[C@H](C)c4ccccc4Cl)c(C(N)=O)s3)c2cc1OC [GSK237701A],Percent Control,[3],78%
same,Percent Control,[4],5.6%
same,Percent Control,[5],100%
same,Percent Control,[6],93%
same,Percent Control,[7],100%
same,Percent Control,[8],100%
same,Percent Control,[9],100%
same,Percent Control,[10],100%
O=C(NCCO)c1cccc(-c2cc(Nc3ccc(OC(F)(F)F)cc3)ncn2)c1 [GNF-5],Kinases covered,[13],ABL1
COc1cc2ncnc(Nc3ccc4c(cnn4Cc4ccccc4)c3)c2cc1OC.Cl [GW282449A],Percent Control,[3],89%
same,Percent Control,[4],98%
same,Percent Control,[5],100%
same,Percent Control,[6],100%
same,Percent Control,[7],100%
same,Percent Control,[8],100%
same,Percent Control,[9],100%
same,Percent Control,[10],100%
Cc1cccc(-c2nc(Nc3ccncc3)c3ccccc3n2)n1 [GW855857],Kinases covered,[1],ACVR1B
O=C(Nc1n[nH]c2nc(-c3ccc(O)cc3)c(Br)cc12)C1CC1 [SB-725317],Percent Control,[3],79%
same,Percent Control,[4],4.3%
same,Percent Control,[5],100%
same,Percent Control,[6],100%
same,Percent Control,[7],100%
same,Percent Control,[8],74%
same,Percent Control,[9],100%
same,Percent Control,[10],81%
C[C@@H](Oc1cc(-n2cnc3ccc(OC4CCN(C)CC4)cc32)sc1C(N)=O)c1ccccc1Cl [GSK579289A],Percent Control,[3],74%
same,Percent Control,[4],32%
same,Percent Control,[5],69%
same,Percent Control,[6],93%
same,Percent Control,[7],100%
same,Percent Control,[8],76%
same,Percent Control,[9],100%
same,Percent Control,[10],81%
CN1CCN(C(=O)c2ccc(NC(=O)Nc3ccc(N(C)c4ccnc(Nc5ccc(CS(C)(=O)=O)cc5)n4)cc3)cc2)CC1.Cl [GW830263A],Percent Control,[3],83%
same,Percent Control,[4],0%
same,Percent Control,[5],86%
same,Percent Control,[6],65%
same,Percent Control,[7],83%
same,Percent Control,[8],100%
same,Percent Control,[9],100%
same,Percent Control,[10],100%
CNCc1ccc(-c2cc(-c3nc(-c4ccc(S(=O)(=O)C(C)C)cc4)cnc3N)on2)cc1 [VE-822],Kinases covered,[14],ATM
same,Kinases covered,[15],ATR
CN1C(=O)c2ccccc2N(C)c2nc(Nc3cnn(C4CCNCC4)c3)ncc21 [XMD-17-51],Kinases covered,[13],ABL1
same,Kinases covered,[16],AURKA
NS(=O)(=O)c1ccc(Nc2ncc(-c3ccccc3)o2)cc1 [GW572399X],Percent Control,[3],54%
same,Percent Control,[4],30%
same,Percent Control,[5],100%
same,Percent Control,[6],100%
same,Percent Control,[7],100%
same,Percent Control,[8],100%
same,Percent Control,[9],100%
same,Percent Control,[10],100%
COc1ccccc1-c1cc(/C=C2\C(=O)Nc3ncc(Br)cc32)cc(Br)c1O [GW442130X],Percent Control,[3],99%
same,Percent Control,[4],98%
same,Percent Control,[5],100%
same,Percent Control,[6],100%
same,Percent Control,[7],100%
same,Percent Control,[8],92%
same,Percent Control,[9],67%
same,Percent Control,[10],57%
same,Kinases covered,[16],AURKA
CCn1c(-c2nonc2N)nc2c(C#CC(C)(C)O)nc(OCCNC)cc21.Cl [GSK949675],Percent Control,[3],89%
same,Percent Control,[4],0%
same,Percent Control,[5],100%
same,Percent Control,[6],100%
same,Percent Control,[7],100%
same,Percent Control,[8],94%
same,Percent Control,[9],100%
same,Percent Control,[10],84%
same,Kinases covered,[17],AKT1
same,Kinases covered,[18],AKT2
Cn1ccc2ncnc(Oc3ccc(Nc4nc5ccccc5[nH]4)cc3)c21 [TPKI-72],Kinases covered,[2],AURKB
COc1cccc(-n2ncc3c(N/N=C/c4ccncc4)ncnc32)c1 [GW784752X],Percent Control,[3],90%
same,Percent Control,[4],21%
same,Percent Control,[5],39%
same,Percent Control,[6],98%
same,Percent Control,[7],100%
same,Percent Control,[8],100%
same,Percent Control,[9],100%
same,Percent Control,[10],100%
COc1cc(-c2cncc(-c3cnn(C4CCNCC4)c3)c2)cc(OC)c1OC [K05908],Kinases covered,[1],ACVR1B
same,Kinases covered,[19],ACVR1
same,Kinases covered,[20],ACVRL1
Cl.O=C(Nc1ccc(Oc2ccc3[nH]c(NC(=O)c4ccco4)nc3c2)cc1)Nc1cc(C(F)(F)F)ccc1F [GW683134A],Percent Control,[3],70%
same,Percent Control,[4],13%
same,Percent Control,[5],3.2%
same,Percent Control,[6],100%
same,Percent Control,[7],97%
same,Percent Control,[8],37%
same,Percent Control,[9],100%
same,Percent Control,[10],82%
CS(=O)(=O)c1ccc(-c2cnc(N)c(C(=O)Nc3ccccc3)n2)cc1 [VE-821],Kinases covered,[15],ATR
CN(C)CCNC(=O)Nc1ccc(N(C)c2ccnc(Nc3ccc(CS(C)(=O)=O)cc3)n2)cc1.Cl [GW830900A],Percent Control,[3],100%
same,Percent Control,[4],12%
same,Percent Control,[5],100%
same,Percent Control,[6],90%
same,Percent Control,[7],99%
same,Percent Control,[8],100%
same,Percent Control,[9],99%
same,Percent Control,[10],100%
CC(C)COC(=O)c1ccc2c(c1)/C(=C/Nc1ccc(S(N)(=O)=O)cc1)C(=O)N2 [GW416981X],Percent Control,[3],65%
same,Percent Control,[4],11%
same,Percent Control,[5],100%
same,Percent Control,[6],100%
same,Percent Control,[7],100%
same,Percent Control,[8],100%
same,Percent Control,[9],100%
same,Percent Control,[10],100%
COc1ccc2c(-c3ccnc(Nc4cccc(OC(F)(F)F)c4)n3)cnn2n1 [GW810372X],Percent Control,[3],85%
same,Percent Control,[4],39%
same,Percent Control,[5],69%
same,Percent Control,[6],86%
same,Percent Control,[7],100%
same,Percent Control,[8],100%
same,Percent Control,[9],100%
same,Percent Control,[10],77%
COc1cc(N2CCN(C(C)C)CC2)ccc1Nc1nc(Nc2ccc(F)cc2C(=O)NC[C@@H](O)CO)c2cc[nH]c2n1 [GSK1392956A],Percent Control,[3],89%
same,Percent Control,[4],34%
same,Percent Control,[5],93%
same,Percent Control,[6],86%
same,Percent Control,[7],100%
same,Percent Control,[8],100%
same,Percent Control,[9],100%
same,Percent Control,[10],91%
COc1ccc(COc2ccc(Cc3cnc(N)nc3N)cc2OC)cc1 [GW632580X],Percent Control,[3],100%
same,Percent Control,[4],91%
same,Percent Control,[5],87%
same,Percent Control,[6],97%
same,Percent Control,[7],100%
same,Percent Control,[8],100%
same,Percent Control,[9],85%
same,Percent Control,[10],89%
